This is one part of a sample in which hits are shown more often than they occur.
Shiga toxin inh: A qHTS for Small Molecule Inhibitors of Shiga Toxin; Vero cells, Shiga toxin protein synthesis inhibition reporter; inhibition, % at 38.7 µM; 9.2% of 290,000 active; AID 2315, 2010; in the data active means inhibition mostly above about 28%, no sharp cut-off; inactive means mostly below about 43%; further: 0% is about no effect
CHX counter: Cycloheximide Counterscreen for Small Molecule Inhibitors of Shiga Toxin | max response, % | AID 2314, 2010 | 12% of 300,000 active | cell reporter, cycloheximide protein synthesis inhibition counterscreen; in the data active means max response mostly above about 13%, no sharp cut-off; inactive means mostly below about 14%; further: read at 38.3 µM for the half of the compounds with a filed dose; 0% is about no effect
TbPYK inhibitor: qHTS of Trypanosoma Brucei Inhibitors | 0.12% of 410,000 active | Potency, µM (doses to about 76.8 µM), without a hit: at the top dose activity, negative = inhibition, hits mostly inhibitors | pyruvate kinase (Trypanosoma brucei), Q57TT1 | TbPYK enzyme, Kinase-Glo Plus ATP luminescence, 45 min; further: potency means the concentration at half of the fitted maximal effect; on the % scale 0 is the no-effect control and ±100 the full control effect; nearly all actives have a fitted effect of over 50% in size
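Glycolytic pyruvate kinase of T. brucei was incubated with substrate, test compound and 130 uM ADP for 45 minutes at room temperature. Luminescent Kinase-Glo Plus signal was measured after 10 minutes.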
Giardia FBPA inh: qHTS Assay for Inhibitors of Fructose-1,6-bisphosphate Aldolase from Giardia Lamblia | Potency, µM (series often up to 59.6 µM), inactives show top-dose activity, negative = inhibition, usual class: inhibitors | 0.71% of 290,000 active | purified Giardia FBPA | AID 2451, 2010; further: potency means the concentration at half of the fitted maximal effect; on the % scale 0 is the no-effect control and ±100 the full control effect; nearly all actives have a fitted effect of over 55% in size
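40 nM FBPA preincubated 10 min at RT with compound (up to 57.5 uM final), then substrate plus GAPDH/TPI/NAD/arsenate coupling and diaphorase/resazurin added. Fluorescence read after 20 min at RT, 525/598 nm.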
LmPK inh: qHTS Assay for Inhibitors of Leishmania Mexicana Pyruvate Kinase (LmPK). Q27686. Potency, µM (top dose mostly 57.5 µM), for inactives: top-dose activity change, negative = inhibition, hits mostly inhibitors. purified LmPK, Kinase-Glo ATP luminescence, 1 h. 0.37% of 290,000 active; further: potency means the concentration at half of the fitted maximal effect; on the % scale 0 is the no-effect control and ±100 the full control effect
Target sequence (Q27686 whole entry, looked up): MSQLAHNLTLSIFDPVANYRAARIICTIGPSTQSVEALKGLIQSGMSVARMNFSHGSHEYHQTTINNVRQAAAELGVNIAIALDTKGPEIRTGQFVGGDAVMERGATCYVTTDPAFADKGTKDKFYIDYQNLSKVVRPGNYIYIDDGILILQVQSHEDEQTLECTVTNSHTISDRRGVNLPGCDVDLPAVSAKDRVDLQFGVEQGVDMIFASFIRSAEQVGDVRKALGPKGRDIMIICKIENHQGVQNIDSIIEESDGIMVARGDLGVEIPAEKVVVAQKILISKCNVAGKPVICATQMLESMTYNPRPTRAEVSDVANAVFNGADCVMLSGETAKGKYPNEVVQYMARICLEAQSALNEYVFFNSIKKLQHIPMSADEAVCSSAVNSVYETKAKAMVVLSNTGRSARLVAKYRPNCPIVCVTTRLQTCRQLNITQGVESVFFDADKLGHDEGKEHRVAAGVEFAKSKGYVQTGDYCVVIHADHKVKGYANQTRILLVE
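Kinase-Glo luminescence read after 1 h RT reaction of 0.1 nM LmPK with 0.5 mM PEP and 0.1 mM ADP. Activity scaled between uninhibited and enzyme-free controls.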
RE007 growth inh: qHTS Assay for Inhibitors of the HIV-1 protein Vpr; Potency, µM (series often up to 92.2 µM), for inactives: top-dose activity change, negative = less growth, hits mostly inhibitors; S. pombe RE007 Vpr strain, BacTiter-Glo ATP luminescence, 24 h; 0.21% of 360,000 active; AID 651644, 2012; active means well fitted falling curve with a large enough effect; inconclusive means small, poorly fitted or top-dose-only effect; inactive means no such curve, though single readings can be large or run the other way; further: potency means the concentration at half of the fitted maximal effect; on the % scale 0 is the no-effect control and ±100 the full control effect; nearly all actives have a fitted effect of over 50% in size
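Fission yeast strain RE007, carrying one chromosomally integrated HIV-1 vpr copy, was seeded at OD 0.01 in PMG+AL medium with 23 nL pinned compound. After 24 h at 30 °C and 99% humidity, viability was read by BacTiter-Glo luminescence.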
* marks the source's active call; other numbers are inactive results; ? = inconclusive; / = not tested or not shown; [ ] = remark or other dose. Unless noted, the call rests on the fitted dose curve; in most records, active means well fitted curve in the direction sought with a large enough effect; inconclusive means small, poorly fitted or top-dose-only effect, or another doubt; inactive means no such curve, though single readings can be large; an effect the other way counts as inactive or inconclusive.

SMILES	Shiga toxin inh	CHX counter	TbPYK inhibitor	Giardia FBPA inh	LmPK inh	RE007 growth inh
COc1c(C(=O)NC(=S)Nc2nnn(C)n2)cc2ccccc2c1Br	-3	10	-6%	?	1%	-10%
CCNC(=O)c1ccc2c(c1)sc1nc(-c3cccc(OC)c3)cn12	/	/	-11%	/	/	/
COCCCn1c(SCC(=O)Nc2ccccc2OC)nc2c(sc3ccccc32)c1=O	/	/	-2%	/	/	/
FC(F)(F)c1nnc2c(Sc3ccccn3)nc3ccccc3n12	111*	23*	-12%	6%	3%	-4%
CCCCN1CCC[C@H]1CNC(=O)c1cc(C#N)c2ccccc2c1OC	-8	7	/	-6%	/	/
Cc1c(C)c2ccc(OC3CCCCC3=O)cc2oc1=O (stereo unspecified)	26	24*	-7%	-14%	3%	-7%
Cn1ccnc1SCC(=O)Nc1ccc2ccccc2c1	48*	42*	3%	0%	-5%	-4%
Cc1ccc(-n2c(-c3ccncc3)n[nH]c2=S)c(C)c1	-26	-3	7.1µM*	-28%	-11%	1%
C/C(=N\Nc1ccc([N+](=O)[O-])cc1)c1ccc(N)cc1	68*	34*	2%	-4%	-4%	11%
Cc1ccc2cc(NC(=O)c3ccccc3)ccc2n1	67*	47*	-4%	-11%	-18%	-4%
Cc1ccc(F)cc1-c1ccc(C(=O)N=C(N)N)o1	60*	32*	/	0%	/	/
Brc1ccc(Nc2c3c(nc4nncn24)CCC3)cc1	/	/	-7%	/	/	/
COc1ccc(OCC(=O)Nc2ccc3nc(C)sc3c2)cc1	-11	-3	-13%	6%	2%	-29%
COc1ccc(-c2coc3cc(O)cc(O)c3c2=O)cc1OC	56*	27*	3%	1%	-3%	38%
Cc1cccc(NC(=O)CCCN2C(=O)C3CC=CCC3C2=O)c1 (stereo unspecified)	8	14	-11%	8%	0%	13%
C/C(=N\NC(=O)c1cccc(C)c1O)c1ccc(NC(=O)Cc2ccccc2)cc1	45*	39*	3%	/	-2%	-22%
Cc1cc(C(=O)Nc2cccc3ccccc23)co1	28	14*	5%	/	-10%	-17%
Oc1ccc(COCc2ccccc2)c2cccnc12	147*	68*	-8%	13%	-8%	?
COc1ccc(NC(=O)C2CCCN(S(=O)(=O)c3ccc(Cl)cc3)C2)cc1OC (stereo unspecified)	-2	-7	-3%	/	-9%	6%
O=C1c2cccc3cccc(c23)C(=O)N1CCO	/	/	-3%	/	/	6%
COCC(=O)Nc1ccccc1C#N	-5	-1	3%	5%	-7%	-12%
Cc1ccsc1C(=O)NNC(=O)C1C2C=CC(C2)C1C(=O)O (stereo unspecified)	96*	121*	-8%	-15%	-2%	/
CN(C)CCCNc1ccc(-c2n[nH]c(=O)c3ccccc23)cc1[N+](=O)[O-]	/	2	-1%	1%	2%	-19%
Cc1nnc(-c2ccc(N3CCOCC3)c([N+](=O)[O-])c2)o1	/	/	0%	/	/	0%
COC(=O)CCC(=O)COc1ccc(OC)cc1C#N	40	23*	-4%	1%	-10%	-1%
SMILES	Shiga toxin inh	CHX counter	TbPYK inhibitor	Giardia FBPA inh	LmPK inh	RE007 growth inh
CCOc1ccc(NC(=O)C(C)Sc2nnnn2C)cc1 (stereo unspecified)	15	11*	0%	0%	2%	0%
COc1ccc(CCNC(=O)C2CC(c3c(Cl)cccc3Cl)=NO2)cc1 (stereo unspecified)	-4	9	0%	-1%	0%	-20%
COc1ccc(N/N=C(\C#N)C(=N)SCc2ccccc2)cc1	-17	8	-2%	-26%	5%	6%
Cc1ccc(C(=O)Nc2ccc3nc(C)sc3c2)s1	112*	43*	-7%	-1%	2%	0%
COC(=O)c1c(-c2ccncc2)csc1NC(=O)c1ccoc1C	66*	21*	-3%	1%	3%	-2%
CC(C)(C)OC(=O)NCCCC(CCCNC(=O)OC(C)(C)C)C(=O)O	-12	9	-2%	8%	-3%	-16%
CCC1CSC(Nc2ccc(C(=O)/C=C/c3ccc(Oc4ccccc4)cc3)cc2)=N1 (stereo unspecified)	30*	47*	8%	-10%	1%	17%
